Bioassay records: PubChem, National Center for Advancing Translational Sciences (NCATS)
DT40 TDP1 no CPT – qHTS for Inhibitors of human tyrosyl-DNA phosphodiesterase 1 (TDP1): qHTS in cells in absence of CPT; hit rate 15% among 420,000; Potency, µM (highest dose often 46.2 µM), inactives show at the highest dose activity change, negative = growth inhibition, usual class: inhibitors; DT40 Tdp1-/- hTDP1 cells, no CPT, ATP luminescence, 48 h; AID 686978, 2013; further: potency means the concentration at half of the fitted maximal effect; nearly all actives have a fitted effect of over 55% in size
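No-CPT arm: Tdp1-/-;hTDP1 DT40 cells (400/well) plus compounds, incubated ≥48 hr at 37 °C. Readout CellTiter-Glo luminescence.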
IL1B secr inh – inhibitors of inflammasome signaling (IL-1 beta secretion). AID 743279. hit rate 4.7% among 360,000. THP-1 LPS/ATP IL-1B secretion, AlphaLISA, 16 h; stronger effect = lower value. activity change, % at 57.5 µM; in the data active means activity change below about -50%; inconclusive means mostly about -30% to -49%
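THP-1 cells pretreated 1 hr with compounds (up to 57.5 uM final), then stimulated with LPS (250 ng/mL final) plus ATP (1.25 mM final); secreted IL-1B measured by AlphaLISA after 16 hr, decreased signal indicating inhibition.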
RORgamma inh – inhibitors of mouse ROR gamma transcriptional activity; P51450; hit rate 5.4% among 310,000; Potency, µM (top dose mostly 53.6 µM), for the others: at the highest dose activity change, negative = inhibition, hits mostly inhibitors; Drosophila S2 Gal4-RORgamma UAS-luciferase reporter, 20 h; further: potency means the concentration at half of the fitted maximal effect; nearly all actives have a fitted effect of over 60% in size
Target sequence (P51450 whole entry, looked up, the tested form may be a part): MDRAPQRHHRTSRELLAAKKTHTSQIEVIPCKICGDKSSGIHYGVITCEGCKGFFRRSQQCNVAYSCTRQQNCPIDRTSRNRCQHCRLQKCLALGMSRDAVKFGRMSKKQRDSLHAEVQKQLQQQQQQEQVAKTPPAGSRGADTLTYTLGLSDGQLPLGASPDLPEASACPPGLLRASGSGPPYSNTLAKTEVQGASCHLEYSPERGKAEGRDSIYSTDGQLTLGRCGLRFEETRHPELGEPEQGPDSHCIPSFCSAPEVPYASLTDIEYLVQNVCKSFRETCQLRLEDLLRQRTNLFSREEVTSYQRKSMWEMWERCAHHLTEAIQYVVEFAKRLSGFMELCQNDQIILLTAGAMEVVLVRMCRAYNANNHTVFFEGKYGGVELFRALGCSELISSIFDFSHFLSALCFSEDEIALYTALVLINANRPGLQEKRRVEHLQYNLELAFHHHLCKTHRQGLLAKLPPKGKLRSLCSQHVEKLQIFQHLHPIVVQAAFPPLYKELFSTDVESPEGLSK
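Read-out: Photinus luciferase luminescence; inhibitors lower reporter signal. Insect Schneider cells with Gal4-ROR gamma fusion under metallothionein promoter, UAS reporter; 700 uM final copper sulfate induction, 20 hr, ambient temperature.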
ELG1 DNA repair – ELG1-dependent DNA repair inhibition; hit rate 2.3% among 330,000; HEK293T ELG1-luciferase reporter, luminescence, 16 h; DNA damage induced by 5-fluorouridine; Potency, µM (doses to about 46.1 µM), inactives show at the top dose activity change, negative = inhibition, usual class: inhibitors; further: potency means the concentration at half of the fitted maximal effect; nearly all actives have a fitted effect of over 55% in size
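HEK293T cells expressing luciferase-tagged ELG1 (2,000/well) received 5-Fluorouridine plus compound or DMSO for 16 hr at 37 °C. Luciferase was read by ONE-Glo luminescence after 30 min at room temperature.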
DT40 TDP1 CPT – DT40-hTDP1 cell growth loss with CPT; chicken DT40 Tdp1-/-;hTDP1 cells + 20 nM CPT, ATP luminescence, 48 h; Potency, µM (top dose mostly 46.2 µM), without a hit: at the top dose activity change, negative = growth inhibition, actives largely listed as inhibitors; hit rate 12% among 420,000; AID 686979; further: potency means the concentration at half of the fitted maximal effect; nearly all actives have a fitted effect of over 55% in size
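Cell growth measured by CellTiter-Glo luminescence after a minimum 48 h, 37 C compound exposure with 20 nM CPT in Tdp1-knockout DT40 cells stably expressing hTDP1, seeded 400/well; qHTS titration format.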
VP16 counter – counter-screen for ROR gamma inhibitors: Gal4-VP16 reporter | Drosophila S2 Gal4-VP16 UAS-luciferase, luminescence, 20 h | hit rate 3.5% among 310,000 | Potency, µM (doses to about 53.6 µM), inactives show top-dose activity, negative = inhibition, usual class: inhibitors;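 further: Gal4-VP16 expression switched on by copper sulfate through the metallothionein promoter; potency means the concentration at half of the fitted maximal effect; nearly all actives have a fitted effect of over 50% in size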
Starred values were filed as active, the others as inactive; i = inactive; u = inconclusive; x = no result given; [ ] = remark or other dose. Only some compounds are listed: those with a hit (about 21% of all), similar ones and a draw of the others. Unless noted, the call rests on the fitted dose curve; in most records, active means well fitted curve in the direction sought with a large enough effect; inconclusive means small, poorly fitted or top-dose-only effect, or another doubt; inactive means no such curve, though single readings can be large; an effect the other way counts as inactive or inconclusive. On the % scale 0 is the no-effect control and ±100 the full control effect.

SMILES | DT40 TDP1 no CPT | IL1B secr inh | RORgamma inh | ELG1 DNA repair | DT40 TDP1 CPT | VP16 counter
Fc1ccc(Nc2nnc(C(F)(F)F)s2)cc1 | -27% | -69* | 18% | u | -13% | -6%
CCN(CC)S(=O)(=O)c1ccc(C)c(NC(=O)CSc2ncc(C(F)(F)F)cc2Cl)c1 | 23µM* | -13 | 13% | 7% | u | -16%
COc1cc(C(=O)NCCCC2CCCC2)ccc1OC1CCN(C(C)=O)CC1 | u | 8 | x | -15% | u | x
COc1ccc(C2C=C3CNS(=O)(=O)C3CC2OC(=O)c2ccc(Cl)cc2)cc1 (stereo unspecified) | x | x | 33% | x | x | u
CC(C)(C)Cc1nnc(NC(=O)CCC2CCCCC2)s1 | -16% | 30 | -3% | 3% | 14% | -9%
COc1cc(-c2nc3ccccc3c(=O)n2N)cc(OC)c1OC | u | -7 | 29% | 2% | -1% | -15%
CCOC(=O)c1nc(Nc2cccc(C)c2)c2ccccc2n1 | 12µM* | -15 | u | 16µM* | 23µM* | 7%
O=[N+]([O-])c1ccc(C=NN2CCOCC2)s1 | u | 5 | x | x | 21µM* | x
CC1CCCN(C(=O)C(Cc2ccccc2)n2cccc2)C1 (stereo unspecified) | -11% | -30 | 5% | -5% | 15µM* | 9%
C[C@@H]1COC(=O)[C@@H](Cc2ccc(F)cc2)C/C=C\C[C@@H](CC(=O)NCCO)C(=O)N1 | 7% | 41 | x | 13% | 1% | x
CCCCNC(=O)c1onc(CSc2nc3ccccc3[nH]2)c1C(=O)NCCCC | u | -24 | -15% | -14% | u | -5%
COc1cc(-c2nnc(SCCOc3ccc(Cl)cc3C)o2)cc(OC)c1OC | -15% | x | x | x | -24% | x
CCOC(=O)c1nc(Nc2ccccc2CC)c2ccccc2n1 | 18µM* | -2 | 19% | 0% | u | -5%
Cc1cc(C)cc(NC(=O)Cn2c(=O)oc3cc(S(=O)(=O)N4CCC(C)CC4)ccc32)c1 | 15µM* | 1 | -7% | -15% | 6.5µM* | u
CCc1ccccc1N(C)C(=O)c1cnc(N2CCOCC2)c2ccccc12 | -72% | x | x | x | u | x
CN(C(=O)COC(=O)CCC(=O)c1ccc(Cl)cc1)c1c(N)n(Cc2ccccc2)c(=O)[nH]c1=O | 18µM* | 3 | x | -22% | -10% | x
CCOc1cccc(CN2CCCC(C(=O)c3cc(Cl)ccc3OC)C2)c1O (stereo unspecified) | u | -55* | -8% | u | u | -2%
O=C(CCS(=O)(=O)c1ccccc1)Nc1nc(-c2ccc(F)cc2)cs1 | u | -77* | -42% | 7% | u | u
CCCCCNC(=O)C1CC(=O)OC12CCCCC2 (stereo unspecified) | -8% | 0 | 9% | 6% | -1% | 5%
CCN1CCN(c2cc(C)c3cc(NC(=O)Cc4ccccc4OC)ccc3n2)CC1 | -11% | 9 | -2% | 7% | 9% | 22%
CC(=O)n1cc(/C=N/NC(=O)c2ccccc2O)c2ccccc21 | 10% | u | 2.8µM* | 29% | -5% | 3.5µM*
CC(=O)Nc1ccc(NC(=O)COc2ccc(Br)cc2C)cc1 | -27% | 2 | 7% | 7% | 3% | 4%
C/C(Cl)=C/Cn1c(SCC(C)C)nc2c1c(=O)[nH]c(=O)n2C | 8.2µM* | 21 | -7% | 1% | u | 1%
CCCCC(=O)N(C)c1c(CC)nc2c(OCCOC)cccn12 | 0% | -2 | x | x | -14% | x
CC(C)N=c1scc(-c2ccco2)n1/N=C/c1ccc(O)c(O)c1 | 1.5µM* | -13 | 1.4µM* | u | 1.6µM* | 16µM*
SMILES | DT40 TDP1 no CPT | IL1B secr inh | RORgamma inh | ELG1 DNA repair | DT40 TDP1 CPT | VP16 counter
Cc1c(Cl)cccc1NC(=O)CCN1CCOCC1 | -2% | 1 | -21%[1.91 µM] | 11% | -14% | -6%
Cc1cccc(N2CCN(C(=O)CCCn3c(=O)[nH]c4ccsc4c3=O)CC2C)c1 (stereo unspecified) | 26µM* | -20 | u | u | -14% | 2%
Cn1ncc(Cl)c1C(=O)N1CCN(c2cccc(Cl)c2)CC1 | u | -13 | -13% | 9% | u | -5%
Cn1c(=O)[nH]c(=O)c2c1nc(NCCN)n2CCOc1ccccc1 | 13µM* | 27 | 0% | -28% | u | -10%
CCc1ccc(OCC(=O)NNC(=S)NC(=O)C2CCCCC2)c(Br)c1 | u | 25 | 10µM* | u | u | -22%
C=CCn1c(C(c2ccccc2)c2ccccc2)n[nH]c1=S | -9% | 7 | 7.9µM* | 13% | -8% | 7.9µM*
CCOC(=O)c1cc(C)n(CC2CCC(C(=O)Nc3cccc(C)c3)CC2)c1C (stereo unspecified) | u | x | x | x | 18µM* | x
Fc1cccc(-n2cc(-c3ccccc3)c3c(=S)nc[nH]c32)c1 | 21µM* | 21 | 2.5µM* | u | u | 0.63µM*
Cc1ccc(C)c(NC(=O)CCc2c(C)n(C)c3cc(-c4ccccc4C)nn3c2=O)c1 | 15µM* | x | x | x | 21µM* | x
Cn1cc(/C=N/NC(=O)c2ccccc2O)c2ccccc21 | u | -12 | 0.56µM* | u | u | 0.89µM*
COc1ccc(Cc2nc3c([nH]2)c(=O)n(C)c(=O)n3C)cc1OC | u | 6 | x | x | -24% | x
COc1ccc(C(C)(O)c2nc(-c3ccccc3C)cs2)cc1 (stereo unspecified) | 5.8µM* | 65 | x | x | 6.5µM* | x
CC(C)Cc1ccc([C@H](C)C(=O)O)cc1 | -2% | -9 | 4%[16.9 µM] | x | 4% | 9%[17 µM]
Cc1nc(Nc2ccccc2Cl)sc1C(=O)Nc1ccccc1 | 21µM* | u | 16% | 5% | 18µM* | 29%
CCCc1nc2c(C)cc(Br)cn2c1Cc1ccsc1 | 23µM* | 25 | x | x | u | x
